# Where “and” joins values, the source holds several entries; their conditions need not be identical. Equal entries are not always repeated. Screen size: about 70,000 compounds; about 470 (0.67%) were called active. Inconclusive results (about 18%) are left out. Calls come from the whole dose curve. Many of the other results were omitted from the sample, so actives are more common in it than they were. Some structures have more than one record in an assay (separate samples or runs), and their calls can disagree.
# Experiment: qHTS Assay for Anthrax Lethal Toxin Internalization; note: nearly all actives have a fitted effect of over 50% in size
# Conditions: Cells, FRET ratio (460/530); series mostly up to 40 µM; activity change, negative = inhibition: at the top concentration
# % is set by controls: 0 for no effect and ±100 for the full control effect; potency is the fitted concentration of half-maximal effect.
SMILES,"activity change, negative = inhibition",Potency
CSc1ccc(-c2c(C#N)c(N)nc3c2c(C)nn3-c2ccccc2)cc1,,1.26 µM (active)
NS(=O)(=O)c1cc(C(=O)O)c(Cl)c([N+](=O)[O-])c1Cl,-7.65% [at 8 µM] (inactive),
CC(C)CO/N=C1/C[C@@H](O)[C@@H](O)[C@@H]2[C@@H]3C(=O)N(C[C@@H]4CCCO4)C(=O)[C@H]3CC[C@@H]12,0.14% [at 8 µM] (inactive),
C1CCC2OC2C1 (stereo unspecified),-1.8% (inactive),
COc1ccc2[nH]cc(CCNc3ncnc4ccc(-c5ccccc5CN(C)C)cc34)c2c1,-27.3% (inactive),
COc1ccc(/C=C/NC(=O)Cc2ccc(OC)c(OC)c2)cc1,-11.3% [at 8 µM] (inactive),
c1ccc(Oc2ccccc2)cc1,12% (inactive),
O=C1[C@H]2[C@H]3[C@H](O)[C@H](O)C/C(=N/OCc4ccccc4)[C@H]3CC[C@@H]2C(=O)N1Cc1ccccc1,0.866% [at 1.6 µM] (inactive),
c1cncc(-c2nc(N3CCNCC3)c3ccccc3n2)c1,0.183% (inactive),
CC(=O)N1[C@H](C)C=C[C@]1(Cc1ccccc1)C(=O)NCc1ccccn1,3.36% (inactive),
CCCOC(=O)Nc1ccccc1C(N)=O,0.458% (inactive),
COC(=O)[C@@]1(Cc2ccc(F)cc2)[C@@H]2[C@@H](CC(=O)[C@H]2CC(=O)C(=O)N2CCCC2)CN1C(=O)c1ccccc1,inactive,
C[C@@H]1C[C@H]2[C@@H]3C[C@H](F)C4=CC(=O)C=C[C@@]4(C)[C@]3(F)[C@H](O)C[C@]2(C)[C@@]1(O)C(=O)CO,2.5% [at 3.58 µM] (inactive),
C=C(C)C1CC=C(C)C(O)C1 (stereo unspecified),-3.62% (inactive),
CCC[C@@H]1C[C@@]1(CCC)[C@@H](NC(=O)c1ccccc1)c1ccc(C(=O)OC)cc1,-19.3% (inactive),
Cc1cccc(C(=O)O)c1,4.72% (inactive),
O=C(O)COc1c(Cl)cc(Cl)c2cccnc12,10.5% [at 8 µM] (inactive),
CO[C@@H]1COC(=O)[C@H](Cc2ccccc2)NC(=O)C/C=C\[C@@H](C)[C@H](OC)COC(=O)[C@@H](C)NC(=O)C/C=C\[C@H]1C,5.09% [at 1.6 µM] (inactive) and -1.18% [at 8 µM] (inactive),
N#Cc1nc(-c2ccc(OCc3ccccc3)cc2)oc1NCCCN1CCOCC1,,12.6 µM (active)
CCCC(Cl)CCCC(Cl)CCC(Cl)CCC(Cl)CCC(Cl)CCCC(Cl)CCC (stereo unspecified),-11.1% (inactive),
CN(CCCNC(=O)CN1C(=O)CC(C)(C)S(=O)(=O)c2ccccc21)C1CCCCC1,-15% (inactive),
O=C1C[C@@H](O)[C@@H](O)[C@H]2[C@@H]3C(=O)N(Cc4ccc5c(c4)OCO5)C(=O)[C@@H]3CC[C@H]12,3.37% [at 8 µM] (inactive) and -9.87% [at 8 µM] (inactive),
C[N+](C)(CCCCCC[N+](C)(C)CCCN1C(=O)c2cccc3cccc(c23)C1=O)CCCN1C(=O)c2cccc3cccc(c23)C1=O,12.5% (inactive),
CCCn1c(-c2ccc(F)cc2)nc2c(NCC3CCCN3CC)nc(C)nc21 (stereo unspecified),-14.1% (inactive),

SMILES,"activity change, negative = inhibition",Potency
CN1[C@@H]2CC[C@H]1CC(OC(=O)c1cc(Cl)cc(Cl)c1)C2 (stereo partly specified),,inactive and 15.8 µM (active)
CCCCC[C@H](O)CCCC(=O)O,6.3% (inactive),
Nc1ccccc1N,-3.5% (inactive),
COc1ccc(NC(=O)C2CCCN(S(=O)(=O)c3cccc4cccnc34)C2)cc1OC (stereo unspecified),-8.54% (inactive),
CC(N)=NCc1cccc(CN)c1,2.64% (inactive),
COc1ccc(N2C(=O)c3cccc4cccc(c34)C2=O)nn1,,7.94 µM (active)
COc1ccc(NC(=O)C2CCCN(S(=O)(=O)c3cccc4cccnc34)C2)cc1 (stereo unspecified),,3.16 µM (active)
CC(C)CO,-3.46% (inactive),
CCOC(=O)N1CCC(NC(=O)COc2cc(=O)n(C)c3ccccc23)CC1,4.09% (inactive),
Cc1cc(C)c2nc3c(c([C@H](O)[C@@H]4CCCCN4)c2c1)CC/C3=C/c1ccc(Cl)cc1,-12.7% [at 8 µM] (inactive),
C=C1c2cc(CC)ccc2NC(=O)N1c1ccc(C)cc1,,10 µM (active)
CSc1nnc2c(n1)OC(c1cn(C)c3ccccc13)N(C(C)=O)c1ccccc1-2 (stereo unspecified),-13.1% (inactive),
CS(=O)(=O)N1CCC2(CC1)CN(Cc1ccccc1)C2,-10.8% (inactive),
CCOC(=O)c1nc(N)sc1C(=O)OCC,0.0428% (inactive),
Cc1cc(N2CCCCC2)nc2ccc(Cc3ccc4nc(N5CCCCC5)cc(C)c4c3)cc12,3.79% [at 8 µM] (inactive),
Cc1ccccc1S(=O)(=O)Cc1ccc(C(=O)NCCN2CCCCC2C)o1 (stereo unspecified),-12.4% (inactive),
Cc1ccnc(N)c1,-11.7% (inactive),
CC(=O)c1c(O)c(C)c(O)c(Cc2c(O)c3c(c(C(=O)/C=C\c4ccccc4)c2O)OC(C)(C)C=C3)c1O,,15.8 µM (active)
CCNCCCNCCCNCCCNCC,-12.1% (inactive),
CC(C)C[C@H](NC(=O)NCCc1ccc(Cl)cc1)C(=O)O,2.75% (inactive),
COc1cccc(-c2cc(NCCc3c[nH]c4ccc(OC)cc34)ncn2)c1,,10 µM (active)
CO[C@H]1COC(=O)C/C=C\[C@H](C)COC(=O)[C@@H](OCc2ccccc2)/C=C\[C@@H]1C,-13% [at 1.6 µM] (inactive),
CC(=O)OCC1OC(C#CCCCc2ccccc2)C=CC1OC(C)=O (stereo unspecified),-3.55% [at 8 µM] (inactive),
O=C(O)CS(=O)c1ccc2c3c(cccc13)C(=O)c1ccccc1-2 (stereo unspecified),1.15% [at 8 µM] (inactive),

SMILES,"activity change, negative = inhibition",Potency
CC1(C)OC(C(O)(c2ccccc2)c2ccccc2)C(C(O)(c2ccccc2)c2ccccc2)O1 (stereo unspecified),-5.79% [at 8 µM] (inactive),
C[C@@H](c1ccccc1)N1C(=O)[C@H]2[C@H]3[C@H](O)[C@H](O)C/C(=N/OC[C@@H](O)COCc4ccco4)[C@@H]3CC[C@@H]2C1=O,0.141% [at 8 µM] (inactive),
Cc1c(C)c2c(c(C)c1O)CC[C@@](C)(CN1CCN(c3cc(N4CCCC4)nc(N4CCCC4)n3)CC1)O2,-10.2% (inactive),
CCOC(=O)Cn1c(CN(Cc2ccccc2)Cc2ccccc2)nc2c1c(=O)[nH]c(=O)n2C,6.87% (inactive),
CC(C)(C)c1ccc(OC2C=CC(C#Cc3ccccc3)OC2CO)cc1 (stereo unspecified),-3.38% [at 8 µM] (inactive),
CCn1c(CNC(=O)c2ccc(OC)c(OC)c2)nnc1SCC(=O)Nc1ccccc1,13.5% (inactive),
COCCn1c(=O)c(-c2cc(F)cc(F)c2)nc2cncnc21,3.07% (inactive),
CC(=O)/C(C)=N\O,-14.4% (inactive),
C[C@H]1CC[C@H](C(=O)O)N[C@@H]1c1ccc(C#Cc2ccccc2)cc1,0.0911% [at 1.6 µM] (inactive),
c1ccc2c(c1)[I+]c1ccccc1-2,,15.8 µM (active)
CCC[C@@H]1C[C@@]1(CCC)C(NC(=O)c1ccc(-c2ccccc2)cc1)c1cccc(Cl)c1 (stereo partly specified),-10.9% (inactive),
Cc1cc(C)cc(C#CC2C=CC(Oc3ccc(C4CCCC4)cc3)C(CO)O2)c1 (stereo unspecified),-16.6% [at 8 µM] (inactive),
COC(=O)[C@@H]1CC[C@H](C)[C@@H](c2ccc(C)cc2)N1C(=O)c1ccc(/C=N\OC[C@@H](O)COCc2ccco2)cc1,12.1% [at 8 µM] (inactive),
C/C=C1\C(=O)C[C@@H]2[C@@H]3CCC4=CC(=O)CC[C@@]4(C)[C@H]3CC[C@@]12C,-8.2% (inactive),
O=C(CC(Cc1ccccc1)C(=O)O)NCCc1ccc2c(c1)OCO2 (stereo unspecified),-0.491% (inactive),
COc1ccc(COC(=O)N/N=C2/C[C@@H](O)[C@@H](O)[C@@H]3[C@@H]4C(=O)N([C@@H](C)c5ccccc5)C(=O)[C@H]4CC[C@@H]23)cc1,-0.559% [at 8 µM] (inactive),
CO/N=C\[C@@H](C)[C@H](OCc1ccccc1)C(C)C,1.89% [at 1.6 µM] (inactive),
CC(=O)N1CCC2(CCCN(Cc3ccccc3)C2)CC1,1.54% (inactive),
CN1CCN(CCCNC(=O)c2cc3c(=O)oc4ccccc4c3s2)CC1,-6.55% (inactive),
CCCCCCCCCCCC(=O)O,inactive,
CC(=O)Oc1ccc(C(=O)Nc2nccs2)cc1,0.315% (inactive),
O=c1[nH]c(=O)n([C@H]2C[C@H](O)[C@H](CO)O2)cc1Br,inactive,
COc1ccc2c(=O)cc(-c3ccccc3)oc2c1O,0.763% (inactive),
Cc1nn(Cc2ccc(Cl)c(Cl)c2)c(C)c1NC(=O)c1cc(C2CC2)on1,-30.6% (inactive),

SMILES,"activity change, negative = inhibition",Potency
Nc1cc(OC(=O)c2ccccc2Br)nn1S(=O)(=O)c1ccccc1,,10 µM (active)
CCOC(=O)c1[nH]c2ccc(OC)cc2c1NC(=O)N1CCOCC1,-8.81% (inactive),
CC(C(=O)O)N1C(=O)c2cccc3cccc1c23 (stereo unspecified),-8.16% (inactive),
CO[C@H]1COC(=O)[C@@H](C)NC(=O)C/C=C\[C@@H](C)[C@H](OC)COC(=O)C/C=C\[C@@H]1C,5.17% [at 8 µM] (inactive),
CC1=C(C(=O)OCc2ccccc2)C(c2ccc(C(F)(F)F)cc2)NC(=O)N1CCCCCC(=O)O (stereo unspecified),10.5% (inactive),
CCCCCCN(C(=O)CCCCCN1C(=O)NC(c2ccc(C(F)(F)F)cc2)C(C(=O)OCc2ccccc2)=C1C)C(C(=O)NCCCC)c1ccc(OCC(=O)OC)c(C(=O)OC)c1 (stereo unspecified),17% (inactive),
Cc1cccc(Br)c1,-11.9% (inactive),
COC(=O)[C@@H]1CC[C@H](C)[C@@H](c2ccc(C)cc2)N1C(=O)c1ccc(/C=N\O[C@@H](C)c2cn([C@H](CO)Cc3ccccc3)nn2)cc1,5.23% [at 8 µM] (inactive),
COc1cccc([C@H](O)Cn2cc(-c3ccc(CON=C(C)C)cc3)nn2)c1,-1.91% [at 8 µM] (inactive),
CC(C)C[C@@H](CC(=O)N[C@@H](CCC(=O)O)CC(=O)O)NC(=O)[C@@H]1CCCC[C@H]1NC(=O)C[C@@H](NC(=O)C[C@H](Cc1c[nH]c2ccccc12)NC(=O)[C@@H]1CCCC[C@H]1N)C(C)C,-15.8% (inactive),
CCCN(C/C=C\I)[C@@H]1CCc2cccc(O)c2C1,-10.5% (inactive),
COCCn1c(=O)c(C)nc2cnc(N(C)C)nc21,-9.51% (inactive),
CCOC(=O)c1sc(NC(=O)C(CC)Sc2nccn2C)nc1C (stereo unspecified),-9.75% (inactive),
CC(=O)CC(C)C,3.44% (inactive),
Cn1c(C(=O)N2CCC(C(N)=O)CC2)cc2c(=O)n(C)c3ccccc3c21,15% (inactive),
COC(=O)[C@@]1(C)C=C[C@@H](Cc2ccccc2)N1C(C)=O,-17% (inactive),
CCCC[C@@H]1C[C@H]1C(NC(=O)c1ccco1)c1ccc(C(=O)OC)cc1 (stereo partly specified),-5.36% (inactive),
N#Cc1cccc(-c2nc3cnc(N4CCNCC4)nc3n(C3CC3)c2=O)c1,-3.15% (inactive),
Cc1ccc(Br)cc1,-9.02% (inactive),
O=C1OCCC=C1[C@@H](O)CCc1ccccc1,-3.54% [at 1.6 µM] (inactive),
CN=C1SC(C(=O)O)CC(=O)N1C (stereo unspecified),0.241% (inactive),
CCCn1c(C)nc2c(NCCCCN(CC)CC)nc(C)nc21,-11.6% (inactive),
Cn1c(C(=O)NCCN2CCc3ccccc3C2)cc2c(=O)[nH]c3ccccc3c21,10.3% (inactive),
Cc1cc(C(=O)O)ccc1[N+](=O)[O-],-3.62% (inactive),

# Reference: PubChem BioAssay AID912 (National Center for Advancing Translational Sciences (NCATS), 2007)
